Results on 15 compounds are retold here after PubChem BioAssay (NCATS).

Several values for one entry are separate records, joined by “and”; a condition that tells them apart may be missing. Equal values may be shown once. Records with an inconclusive call do not appear. Some compounds were tested as several samples or in several runs, with calls that do not always agree. Activity calls are given as the source filed them. Unless noted, the call rests on the fitted dose curve; in most records, active means well fitted curve in either direction with a large enough effect (not every such curve was filed as active); inconclusive means small, poorly fitted or top-dose-only effect, or another doubt; inactive means flat fitted curve, though single readings scatter. Bounds are passed on as bounds.

The nature of test [1]: AP1 Signaling Pathway (AID 357). Further: on the % scale 0 is the no-effect control and ±100 the full control effect. In outline: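 AP-1-bla ME-180 cells with beta-lactamase reporter under AP-1 response element, stimulated with EC50 EGF; compounds titrated, 5 hours at 37 degrees Celsius. CCF4 read at 460/530 nm ratio; positive and negative modulators judged by AC50.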
Test [2] in a line: Cell Viability - BJ (AID 421; calls by dose curve;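 further: potency means the concentration at half of the fitted maximal effect; cells exposed to compound for 40 hours at 37 °C before readout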). As to conditions: BJ fibroblast viability, qHTS. In short, it runs like this: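 Normal human BJ foreskin fibroblasts, 1500/well in complete medium, treated 40 hr at 37 °C. Cellular ATP by CellTiter-Glo luminescence; normalized to DMSO and 100 uM tamoxifen, AC50 from Hill fit.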
The nature of test [3]: Cell Viability - Jurkat (AID 426;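 active means dose-dependent loss of cell ATP signal giving a full or clear fitted curve, ranked by lower potency value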; further: potency means the concentration at half of the fitted maximal effect). As to conditions: qHTS. In short, it runs like this:
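qHTS, 1536-well; Jurkat E6-1, 5000 cells/well, complete medium; cpd 40 hr, 37 °C; CellTiter-Glo 20 min RT; luminescence. AC50 by Hill fit.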
(qHTS replaces the single test concentration by a dilution series.)

The nature of test [4]: Cell Viability - Hek293 (AID 427;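 active means compounds whose dose-response curve shows a full or clear partial loss of cell viability, called from curve shape rather than a numeric limit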;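 further: potency means the concentration at half of the fitted maximal effect; cells exposed to compound for 40 hours at 37 °C before reading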). As to conditions: qHTS. In outline:
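HEK293 cells in complete medium were exposed to compound for 40 hr at 37 °C, then cellular ATP was read by CellTiter-Glo luminescence. Data were normalized to DMSO (basal) and 100 uM tamoxifen (100% inhibition), and AC50 came from Hill fits.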

The nature of test [5]: Cell Viability - MRC5 (AID 434; calls by dose curve;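 further: potency means the concentration at half of the fitted maximal effect; potency reflects cytotoxicity seen as loss of intracellular ATP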). As to conditions: MRC5 lung fibroblast viability, qHTS. In outline:
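qHTS cytotoxicity in human lung fibroblast MRC5 cells; 40 hr treatment, 37 °C; cellular ATP by luciferase luminescence; DMSO = 0%, 100 uM tamoxifen = 100% inhibition; Hill-fit AC50.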

A short description of test [6]: Cell Viability - SK-N-SH (AID 435; calls by dose curve;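 further: potency means the concentration at half of the fitted maximal effect; compound exposure lasted 40 h at 37 °C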). As to conditions: SK-N-SH neuroblastoma cell viability qHTS. In short, it runs like this: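 SK-N-SH human neuroblastoma cells (1500/well) were exposed to compounds in complete medium for 40 h at 37 °C, and intracellular ATP was then measured by CellTiter-Glo luminescence. AC50 was taken from Hill fits, normalized to DMSO and 100 uM tamoxifen.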

Test [7] can be described thus: NFAT Signaling Pathway (AID 444).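 Further: carbachol stimulus at about its EC50 of 1 µM final; on the % scale 0 is the no-effect control and ±100 the full control effect.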 As to conditions: Jurkat NFAT-bla M1, carbachol, beta-lactamase ratio, 5 h. In short, it runs like this: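 Read-out: CCF4 FRET ratio (460 nm/530 nm) after 1 h RT dye loading, used for %activity and AC50 from titration series. Cells: Jurkat NFAT-β-lactamase/M1 line, treated with compound plus 1 uM carbachol for 5 h, 37 °C.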
A short description of test [8]: Stat Signaling Pathway (AID 446).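 Further: ME-180 cervical cancer cells given 40 pM IL-6 alongside compound; SIE-controlled beta-lactamase reporter measured as 460/530 nm FRET emission ratio; on the % scale 0 is the no-effect control and ±100 the full control effect.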 In outline: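 ME-180 cells carrying a SIE-driven beta-lactamase reporter are stimulated with 40 pM IL-6 for 5 h at 37C in the presence of compound. The 460/530 nm FRET substrate ratio is read after 2.5 h at RT. Data are normalised to 300 pM IL-6 and to 125 nM JAK inhibitor controls.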
In test [9] the target is Glucocorticoid receptor (Homo sapiens) (UniProt P04150). The test is described as follows: GR-GFP Redistribution (AID 450;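 active means compounds whose dose series gives a full or clear partial fitted curve of increased nuclear translocation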; further: potency means the concentration at half of the fitted maximal effect). As to conditions: U2OS GR-GFP nuclear translocation, laser cytometry, 2 h.
Test [10] has as its target Cytochrome P450 1A2 (Homo sapiens) (UniProt P05177). Put plainly: p450-cyp1a2 (AID 410; calls by dose curve; further: potency means the concentration at half of the fitted maximal effect;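 on activity change, negative = inhibition: -100% = full effect of reference inhibitor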). In outline: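 Luminescent readout of luciferin formed from Luciferin-ME by human CYP1A2; data normalized against complete inhibition by 57 uM furafylline. Enzyme 20nM, substrate 100uM at Km, 100mM KPO4 buffer, 60 min reaction at room temperature.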

Glucocorticoid receptor (Homo sapiens), sequence (P04150 whole entry, looked up): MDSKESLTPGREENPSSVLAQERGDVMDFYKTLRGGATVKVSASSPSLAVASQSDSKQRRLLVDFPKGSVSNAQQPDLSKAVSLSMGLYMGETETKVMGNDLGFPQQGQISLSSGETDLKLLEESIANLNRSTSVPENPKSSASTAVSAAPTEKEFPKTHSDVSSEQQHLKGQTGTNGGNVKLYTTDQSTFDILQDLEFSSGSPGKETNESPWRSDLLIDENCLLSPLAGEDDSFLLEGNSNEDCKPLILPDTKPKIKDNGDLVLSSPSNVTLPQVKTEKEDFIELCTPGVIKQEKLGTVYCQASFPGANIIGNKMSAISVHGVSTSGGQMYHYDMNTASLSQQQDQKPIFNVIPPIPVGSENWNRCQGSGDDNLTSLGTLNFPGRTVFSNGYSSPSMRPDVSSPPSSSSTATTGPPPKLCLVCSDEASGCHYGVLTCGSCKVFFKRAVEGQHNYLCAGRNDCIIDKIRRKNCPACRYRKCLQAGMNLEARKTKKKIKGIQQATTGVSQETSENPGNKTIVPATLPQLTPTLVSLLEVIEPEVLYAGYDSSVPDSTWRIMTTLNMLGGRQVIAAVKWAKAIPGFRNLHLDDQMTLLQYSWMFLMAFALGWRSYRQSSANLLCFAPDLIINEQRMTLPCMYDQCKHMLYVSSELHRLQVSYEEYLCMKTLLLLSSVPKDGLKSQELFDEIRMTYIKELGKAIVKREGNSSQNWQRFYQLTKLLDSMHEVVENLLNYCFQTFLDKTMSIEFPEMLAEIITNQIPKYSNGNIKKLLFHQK
Cytochrome P450 1A2 (Homo sapiens), sequence (P05177 whole entry, looked up): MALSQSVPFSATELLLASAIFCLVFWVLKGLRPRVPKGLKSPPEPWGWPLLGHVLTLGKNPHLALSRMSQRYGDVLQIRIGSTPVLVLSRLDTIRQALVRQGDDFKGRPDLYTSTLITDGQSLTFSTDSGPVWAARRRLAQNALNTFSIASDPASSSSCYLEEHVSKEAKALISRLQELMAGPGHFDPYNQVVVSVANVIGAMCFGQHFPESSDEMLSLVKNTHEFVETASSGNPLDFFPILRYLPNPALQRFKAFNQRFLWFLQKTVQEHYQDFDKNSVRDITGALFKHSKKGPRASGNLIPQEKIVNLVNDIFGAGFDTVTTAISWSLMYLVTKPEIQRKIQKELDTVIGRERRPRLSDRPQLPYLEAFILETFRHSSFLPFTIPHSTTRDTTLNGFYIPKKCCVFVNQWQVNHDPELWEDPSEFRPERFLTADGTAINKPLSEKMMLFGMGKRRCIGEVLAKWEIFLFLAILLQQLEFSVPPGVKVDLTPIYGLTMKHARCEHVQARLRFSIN

As to `C[C@]12CCC(=O)C=C1CC[C@@H]1[C@@H]2CC[C@]2(C)C(=O)CC[C@@H]12`, the outcome in test [1] and in [8] was inactive. Also, the Potency in [2] is > 92 µM (inactive); in test [3] it was > 92 µM (inactive); in test [4] it was 36.7 µM (active); in test [5], > 92 µM (inactive); in test [6] it was > 92 µM (inactive). In addition, the activity change, negative = inhibition in [7] (at 17.2 µM (top of the series)) is 7.44% (inactive).
As to `C[N+]1(C)[C@@H]2CC(OC(=O)[C@H](CO)c3ccccc3)C[C@H]1[C@@H]1O[C@@H]12` (some centres not stated), the compound was classed as inactive in test [1] and in test [8]. The activity change, negative = inhibition in [7] (at 17.2 µM (top of the series)) is -68.4% (active). The Potency in test [9] is > 20.6 µM (inactive).
Regarding `CCC1(CC)C(=O)C=CNC1=O`, the compound was called inactive in test [1] and in test [8]. Also, the Potency entry in test [10] was “inactive”. In addition, the activity change, negative = inhibition in [7] (at 17.2 µM (top of the series)) is -4.7% (inactive). Besides, the Potency in [9] was > 20.6 µM (inactive).
Regarding `CNC(C)(C)Cc1ccccc1`, the outcome in [1] and in test [8] was inactive. Besides, the Potency result in test [10] is “inactive”. Also, the activity change, negative = inhibition in test [7] (at 17.2 µM (top of the series)) is -3.4% (inactive). The Potency in test [9] was > 20.6 µM (inactive).
Turning to `O=C(O)CCCc1ccc(N(CCCl)CCCl)cc1`, the outcome in test [1] and in test [8] was inactive. The Potency result in test [10] was “inactive”. Further, the Potency in test [3] was 22.8 µM (active); in [4], 18.6 µM (active). Besides, the activity change, negative = inhibition in [7] (at 17.2 µM (top of the series)) is -26.3% (inactive); in [7] (at 38 µM (top of the series)) it was -2.19% (inactive).
As to `[N-]=[N+]=CC(=O)OC[C@H](N)C(=O)O`, the compound was called inactive in test [1] and in test [8]. Besides, the activity change, negative = inhibition in test [7] (at 17.2 µM (top of the series)) was -1.72% (inactive).
Consider `COc1c2c(cc3c1OCO3)CCN(C)C2`, for which the call in [1] and in test [8] was inactive. Moreover, the Potency in [10] was 2 µM (active); in [9], > 20.6 µM (inactive). In addition, the activity change, negative = inhibition in test [7] (at 17.2 µM (top of the series)) is -27% (inactive).
In the case of `O=P1(N(CCCl)CCCl)NCCCO1` (configuration not stated), in [1], the compound was classed as inactive. Moreover, the Potency result in test [10] is “inactive”. Moreover, the Potency was > 92 µM (inactive) in test [2]; > 92 µM (inactive) in test [3]; > 92 µM (inactive) in [4]; > 92 µM (inactive) in [5]; > 92 µM (inactive) in test [6]; > 46 µM (inactive) in test [9]. In test [7] (at 38 µM (top of the series)), the activity change, negative = inhibition was 4.3% (inactive).
Turning to `Clc1ccc(C(c2ccc(Cl)cc2)C(Cl)(Cl)Cl)cc1`, the Potency in test [2] and in test [5] was > 92 µM (inactive) throughout.
As for `CN1C[C@H](C(=O)N[C@]2(C)O[C@@]3(O)[C@@H]4CCCN4C(=O)[C@H](Cc4ccccc4)N3C2=O)C=C2c3cccc4[nH]cc(c34)C[C@H]21`, the Potency in test [2] is > 92 µM (inactive); in test [3], 56.2 µM (active); in test [5], > 92 µM (inactive); in test [6] it was > 92 µM (inactive).
With `CC(C)c1cccc(C(C)C)c1O`, the call in [1] and in test [8] was inactive. Moreover, the Potency in [2], in [3], in [4], in [5] and in test [6] was > 92 µM (inactive) each time. Moreover, the activity change, negative = inhibition in test [7] (at 17.2 µM (top of the series)) was -3.69% (inactive); in test [7] (at 38 µM (top of the series)) it was 7.25% (inactive).
Take `O=C(CCCN1CCC2(CC1)C(=O)NCN2c1ccccc1)c1ccc(F)cc1`: the outcome in [1] was inactive. Besides, the Potency result is “inactive and 25.1 µM (active)” in test [10]; > 46 µM (inactive) and > 20.6 µM (inactive) in [9]. Also, the activity change, negative = inhibition is -4.55% (inactive) in test [7] (at 17.2 µM (top of the series)) and 10.5% (inactive) in test [7] (at 38 µM (top of the series)).
Consider `Nc1ccccc1`, for which the Potency in test [2], in test [3], in test [4], in test [5] and in test [6] was > 92 µM (inactive) in each case.
Take `O=c1[nH]oc2c1CCNC2`: the call in [1] and in [8] was inactive. The Potency entry in [10] was “inactive”. Also, the activity change, negative = inhibition is -9.07% (inactive) in test [7] (at 17.2 µM (top of the series)) and 9.6% (inactive) in test [7] (at 38 µM (top of the series)). Moreover, the Potency in [9] is > 46 µM (inactive) and > 20.6 µM (inactive).
`CCC(C)(C)c1ccc(O)cc1`: the Potency in test [2], in [3], in [4], in [5] and in [6] was > 92 µM (inactive) throughout.
